Bioassay records as filed in PubChem BioAssay.
TDP-43 yeast inh = qHTS of TDP-43 Inhibitors; TDP-43 expressing yeast growth rescue, BacTiter-Glo, 24 h; Potency, µM (doses to about 46.1 µM), most hits filed as activators; hit rate 1.8% among 410,000; note: nearly all actives have a fitted effect of over 50% in size
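Galactose-induced TDP-43 yeast, OD600=0.02, compound pinned; 24 hr, 30 deg C; BacTiter-Glo luminescence for growth. Inhibitors of TDP-43 toxicity read as activators.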
Abeta rescue = qHTS for compounds that reverse cellular toxicity of Amyloid beta (A-beta) peptide in yeast: Primary Screen | AID 1347071, 2019 | Potency, µM (top dose mostly 46.1 µM), usual class: activators | yeast expressing A-beta42, growth rescue, OD600, 48 h; response scale: 0% DMSO, 100% iron-clioquinol control | hit rate 0.063% among 410,000; note: nearly all actives have a fitted effect of over 55% in size
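Yeast A-beta toxicity model in growth medium with pinned compounds, 48 h at 30 C; growth read as absorbance at 600 nm. Normalized to FeCl3/clioquinol equimolar mix (positive) and DMSO (negative).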
Mm-Cpn inhibitor = Inhibitors of TCP-1 ring complex (TRiC) of Methanococcus maripaludis (MmCpn): qHTS; Chaperonin Mm-Cpn (Methanococcus maripaludis); hit rate 0.031% among 330,000; purified Mm-Cpn ATPase, ADP Transcreener TR-FRET; AID 504842, 2011; Potency, µM (highest dose often 76.9 µM), hits mostly inhibitors; note: nearly all actives have a fitted effect of over 80% in size
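ATPase turnover read by TR-FRET ADP competition (Eu cryptate antibody/ADP-d2, 665/590 nm): 10uM ATP final, 25nM Mm-CPN final, 30 min 37degC after 10-min compound preincubation, pH 7.4 Tris/KCl/MgCl2/DTT buffer.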
aSyn yeast inh = qHTS of alpha-syn Inhibitors | Yeast expressing alpha-synuclein, growth rescue, BacTiter-Glo, 24 h | Potency, µM (doses to about 46.1 µM), actives largely listed as activators | hit rate 0.14% among 370,000 | AID 652106, 2013; note: nearly all actives have a fitted effect of over 65% in size
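Galactose-induced alpha-syn yeast (OD600=0.02, raffinose-pregrown) + pinned cpd, 24 hr, 30 deg C; growth by BacTiter-Glo luminescence. Growth restoration scores as activation.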
FUS yeast rescue = qHTS for Suppressors of FUS Proteinopathy: Primary screen using FUS-linked yeast assay | hit rate 0.24% among 390,000 | Potency, µM (top dose mostly 76.6 µM), actives largely listed as activators | S. cerevisiae FUS-expressing, growth rescue, OD600, 24 h; note: nearly all actives have a fitted effect of over 55% in size
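Quantitative HTS measuring growth restoration of FUS-toxic yeast. Galactose-induced cells (OD 0.005) were exposed 24hr at 30C to compounds at several concentrations, then absorbance at 600 nm was recorded.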
CCT chaperon mod = High-Throughput Screening for Modulators of Cytosolic Chaperonin Activity; activity change, % (concentration not given with the values), hits read low; AID 651819, 2012; hit rate 0.3% among 360,000; purified chaperonin ATPase assay, HTRF ADP detection, 30 min; in the data active = activity change below about -30%
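Nucleotide hydrolysis assay: TRiC at 20–40 nM final (set by batch activity) with 10 uM ATP, 30 min at 37 °C, in presence of 76 uM compound. Detection by competitive ADP HTRF, 30 min ambient.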
Hits are given with their value; 0 = inactive; ? = inconclusive; - = not tested or not shown; [ ] = another dose, or the depositor's remark. The list is not random: actives were taken first. Their share in the collection is about 2.3%. Unless noted, calls come from the whole dose curve; as a rule, active = well fitted curve in the direction sought with a large enough effect; inconclusive = small, poorly fitted or top-dose-only effect, or another doubt; inactive = no such curve, though single readings can be large; an effect the other way counts as inactive or inconclusive.

SMILES	TDP-43 yeast inh	Abeta rescue	Mm-Cpn inhibitor	aSyn yeast inh	FUS yeast rescue	CCT chaperon mod
c1ccc(-c2nc(SCC3CCCCO3)n[nH]2)cc1 (configuration not stated)	-	-	-	0	-	-
CCOc1cccc(-c2nc(C(N)=O)c3[nH]c(=O)n(-c4cccc(Cl)c4)c3n2)c1O	?	0	0	0	0	-37
N/C(=N\C(=S)Nc1ccccc1)c1ccccc1	?	?	0	0	0	0
CCc1ccc(NC(=O)c2noc3c2CCC3)cc1	11µM	0	0	0	0	0
Cc1cccc(-c2nc(SCC(=O)Nc3ccc4c(c3)OCCO4)c(-c3ccccc3)[nH]2)c1	35µM	0	-	-	?	-
CCOC(=O)c1ccc(CNc2ncnc3nc[nH]c23)cc1	-	-	-	25.1µM	-	-
COc1ccccc1NC(=O)c1cc2c(=O)oc3ccc(C)cc3c2s1	0	0	-	-	0	-
Cc1nnc(Sc2cc(NCCO)c([N+](=O)[O-])c3nonc23)s1	0	0	0	0	0	-58
O=Cc1c(NCc2ccccc2F)c2ccccc2[nH]c1=O	11.2µM	0	0	0	0	0
O=C(OC12CCCN(C1)/C(=C/c1cccc(Cl)c1)C2)C1CCCC1 (configuration not stated)	-	-	-	-	0	-
COc1ccc(OCc2nc3ccccc3n2Cc2ccc(C(C)(C)C)cc2)cc1	0	0	-	-	0	-
CCc1ccc(CN2CCc3nc(Nc4ccc5c(c4)OCCO5)ncc3C2)cc1	0	0	-	-	0	-
CCc1cccc(C)c1NC(=O)CN1CCN(S(=O)(=O)c2ccc(C(C)(C)C)cc2)CC1	0	0	0	0	35µM	0
CC1CCN(c2ccccc2NC(=O)c2ccc(F)cc2)CC1	12.6µM	0	0	-	0	0
COCc1c(C(=O)N2CCN(S(=O)(=O)c3ccccc3Cl)CC2)oc2ccccc12	11µM	0	0	0	0	0
Cc1ccsc1C(=O)Nc1cc(Cl)ccc1-n1cncn1	18µM	0	-	0	0	0
Cc1nnc(SCC(=O)Nc2cc(C(C)(C)C)nn2-c2ccccc2)s1	0	0	0	0	-	0
Cc1onc(-c2ccccc2Cl)c1C(=O)Nc1ccc(Br)cc1	11.2µM	0	0	0	0	0
CC(C)Oc1cc(F)ccc1-c1cc(C(=O)NCC2CCCCC2)[nH]n1	18µM	0	-	0	?	0
CCOc1ccc(-c2nonc2NC(=O)c2oc3cc(Br)ccc3c2C)cc1	0[9.22 µM]	0	-	-	0	-
COc1ccc(-c2nc(NC(=O)c3[nH]c(C)c(C(C)=O)c3C)sc2C)cc1	35.5µM	0	0	0	0	0
CCOc1ccccc1NC(=O)CSc1nccn1-c1ccccc1	?	0	0	0	0	0
CN(c1ccccc1C(=O)Nc1cccc(Br)c1)S(=O)(=O)c1ccccc1	28µM	0	0	0	0	0
O=[N+]([O-])c1cc(C(F)(F)F)ccc1Sc1nccn1Cc1ccccc1	?	0	0	0	0	0
O=C(O)CCc1ccc(-c2ccc(Br)cc2)o1	3.16µM	0	0	0	0	0
SMILES	TDP-43 yeast inh	Abeta rescue	Mm-Cpn inhibitor	aSyn yeast inh	FUS yeast rescue	CCT chaperon mod
COc1ccc(CN(C)C(=O)CCl)cc1	0	0	0	0	0	0
CCn1cc(C(=O)NC(=S)Nc2ccccc2Br)cn1	14µM	0	0	0	0	0
CCOC(=O)CSc1nc(C)cc(C)c1C(N)=O	0	0	0	0	0	0
O=S(=O)(Nc1cc(Br)cc2cccnc12)c1cccc2ccccc12	-	-	-	25.1µM	-	-
O=C(Nc1cccc2cccnc12)c1ccccc1Cl	0	0	-	0	0	0
COc1cccc(CNC(=O)c2ccc(CS(=O)Cc3ccc(Cl)cc3)o2)c1 (configuration not stated)	0	0	-	-	0	-
Cc1cccc(OCC(=O)Nc2cc(Cl)ccc2-n2cncn2)c1C	0	0	0	?	0	0
Cc1ccc(NC(=O)COC(=O)c2ccccc2F)cc1S(=O)(=O)N1CCCCC1	0	?	0	0	0	0
NC(=O)C1CCN(c2oc(-c3cccs3)nc2S(=O)(=O)c2ccc(Br)cc2)CC1	0	0	0	0	0	0
Cn1ccc2c(-c3ccc(C(=O)O)cc3)cc3c(c21)C1CCC3C1 (configuration not stated)	28µM	0	-	0	0	0
COc1cc(N2C(=O)c3ccccc3C2=O)c(Cl)cc1C(=O)OCC(=O)NCc1ccco1	0	0	0	0	16µM	0
Cc1c(C2(O)CCCCC2)[nH]c2ccc(C#N)cc12	0	0	0	0	0	0
COc1cccc(CNC(=O)CCSCc2ccccc2F)c1	14.1µM	0	0	0	0	0
COC(=O)c1sccc1NC(=O)Nc1ccc(C)cc1	?	0	0	0	0	0
COC(=O)CS(=O)(=O)c1nnc([C@H](Cc2ccccc2)NC(=O)OC(C)(C)C)o1	35.5µM	0	0	0	-	0
Cc1c(C(=O)N(C)Cc2ccc(F)cc2)sc(=O)n1Cc1ccc(Cl)c(Cl)c1	22.4µM	?	-	?	0	0
Cc1ccc2c(c1)cc1c(=O)n(Cc3ccccc3Cl)nc(C)n12	0	0	-	-	0	-
CCCOc1cccc(C(=O)NC(=S)Nc2cccc(C(F)(F)F)c2)c1	0	0	0	0	0	0
CCN(CC)S(=O)(=O)c1ccc(Cl)c(NC(=O)COC(=O)C2CCCCC2)c1	0	11µM	0	0	0	0
Cc1ccc(N(C)C(=O)c2sc3nc4n(c(=O)c3c2C)CCCC4)cc1C	16µM	0	-	-	0	-
CCc1ccc(NC(=O)CCc2ccc(C)o2)cc1	0	0	0	0	0	0
CCCC(=O)NC(c1ccc(Cl)cc1Cl)c1ccc2cccnc2c1O (configuration not stated)	-	?	0	?	0	0
CCc1ccc(OCCCn2c(CCNC(=O)C3CCCCC3)nc3ccccc32)cc1	-	-	-	0	-	-
